Data from the supplement of paper PMC9262897, “Low-cost anti-mycobacterial drug discovery using engineered E. coli” (Nature Communications, 2022).
Counter-ions that a name gives are not always drawn. ± gives the standard deviation of the averaged measurements.

Key:
Test in all cases: growth (OD600 after 10 h); higher = more growth (less inhibition)
[1] = test system: E. coli TESEC Alr+ wild-type control; conditions: compound 0.1 mM; raw OD600 reference: median of DMSO wells 0.241, cell-free background 0.041
Method: (§1)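 TESEC Mtb Alr E. coli, or the Alr+ wild-type control, in 384-well plates with Prestwick library compounds at 0.1 mM and 1% DMSO, across arabinose induction levels of 1E3 to 1E7 nM. Growth is read as OD600 after 10 h at 37 °C in triplicate biological replicates.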

[2] = test system: E. coli TESEC Mtb Alr; conditions: compound 0.1 mM
Method: as §1

[3] = test system: E. coli TESEC Mtb Asd; conditions: compound 0.1 mM
Method: (§2)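 TESEC E. coli strains in which the native enzyme is deleted and replaced by arabinose-inducible Mtb Asd, DapB, CysH or TrpD, each grown in its selective medium. Strains were screened against the Prestwick library at 0.1 mM and 1% DMSO in 384-well format at low and high arabinose induction. Growth is read as OD600 after 10 h in triplicate.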

[4] = test system: E. coli TESEC Mtb DapB; conditions: compound 0.1 mM
Method: as §2

[5] = test system: E. coli TESEC Mtb Alr; conditions: compound 0.1 mM; remark: listed apart in the source
Method: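 TESEC Mtb Alr E. coli (ΔaraC ΔtolC ΔentC Δalr ΔdadX, arabinose-inducible Mtb Alr) or the Alr+ wild-type control strain, grown in defined M9-fructose medium without D-alanine in 96-well plates with Prestwick library compounds at 0.1 mM and 1% DMSO. Low Alr induction is 0.1 µM arabinose and high induction is 10 mM arabinose.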

[6] = arabinose 1000 nM, raw OD600 reference: median of DMSO wells 0.294, cell-free background 0.041
[7] = arabinose 10000 nM, raw OD600 reference: median of DMSO wells 0.264, cell-free background 0.041
[8] = arabinose 100000 nM, raw OD600 reference: median of DMSO wells 0.201, cell-free background 0.041
[9] = arabinose 1000000 nM, raw OD600 reference: median of DMSO wells 0.193, cell-free background 0.041
[10] = arabinose 10000000 nM, raw OD600 reference: median of DMSO wells 0.146, cell-free background 0.041
[11] = arabinose induction (level): High, raw OD600 reference: median of DMSO wells 0.331, cell-free background 0.041
[12] = arabinose induction (level): Low, raw OD600 reference: median of DMSO wells 0.417, cell-free background 0.041
[13] = arabinose induction (level): High, raw OD600 reference: median of DMSO wells […], cell-free background 0.041
[14] = arabinose induction (level): Low, raw OD600 reference: median of DMSO wells 0.227, cell-free background 0.041
[15] = arabinose 100 nM, raw OD600 reference: median of DMSO wells 0.413, cell-free background 0.052
[16] = arabinose 10000000 nM, raw OD600 reference: median of DMSO wells […], cell-free background 0.052

| SMILES | growth [1] | growth [2, 6] | growth [2, 7] | growth [2, 8] | growth [2, 9] | growth [2, 10] | growth [3, 11] | growth [3, 12] | growth [4, 13] | growth [4, 14] | growth [5, 15] | growth [5, 16] |
| --- | --- | --- | --- | --- | --- | --- | --- | --- | --- | --- | --- | --- |
| Cc1onc(-c2ccccc2Cl)c1C(=O)N[C@@H]1C(=O)N2[C@@H]1SC(C)(C)[C@@H]2C(=O)O [Cloxacillin sodium salt] | 0.2567 ± 0.0017 | 0.288 ± 0.018 | 0.267 ± 0.005 | 0.217 ± 0.025 | 0.183 ± 0.0023 | 0.144 ± 0.0071 | 0.32 ± 0.051 | 0.41 ± 0.046 | 0.162 ± 0.01 | 0.208 ± 0.015 | 0.417 ± 0.0066 | 0.344 ± 0.014 |
| Cn1c([N+](=O)[O-])cnc1COC(N)=O [Ronidazole] | 0.226 ± 0.0055 | 0.296 ± 0.007 | 0.27 ± 0.0076 | 0.161 ± 0.0087 | 0.149 ± 0.0036 | 0.164 ± 0.0025 | 0.241 ± 0.036 | 0.338 ± 0.016 | 0.187 ± 0.0036 | 0.253 ± 0.031 | 0.4333 ± 0.0022 | 0.285 ± 0.011 |
| OCc1cc(C(O)CNCCCCCCOCCCCc2ccccc2)ccc1O (stereo unspecified) [Salmeterol] | 0.166 ± 0.0032 | 0.181 ± 0.012 | 0.159 ± 0.0031 | 0.171 ± 0.0065 | 0.0641 ± 0.0012 | 0.151 ± 0.0035 | 0.176 ± 0.01 | 0.202 ± 0.049 | 0.208 ± 0.017 | 0.214 ± 0.017 | 0.349 ± 0.0092 | 0.201 ± 0.033 |
| CCn1cc(C(=O)O)c(=O)c2cc(F)c(N3CCNCC3)nc21 [Enoxacin] | 0.0456 ± 0.0012 | 0.0427 ± 0.0002 | 0.03917 ± 0.00031 | 0.0439 ± 0.0015 | 0.0411 ± 0.0025 | 0.0452 ± 0.0001 | 0.0919 ± 0.024 | 0.0687 ± 0.0059 | 0.06527 ± 0.00061 | 0.061 ± 0.0086 | 0.0588 ± 0.0019 | 0.05293 ± 0.00025 |
| CN1CC2c3ccccc3Oc3ccc(Cl)cc3C2C1 (stereo unspecified) [Asenapine maleate] | 0.184 ± 0.004 | 0.159 ± 0.012 | 0.225 ± 0.0073 | 0.18 ± 0.004 | 0.123 ± 0.0024 | 0.164 ± 0.0081 | 0.229 ± 0.031 | 0.295 ± 0.017 | 0.213 ± 0.0042 | 0.254 ± 0.026 | 0.417 ± 0.0072 | 0.266 ± 0.0045 |
| CC(C)n1c(/C=C/C(O)CC(O)CC(=O)O)c(-c2ccc(F)cc2)c2ccccc21 (stereo unspecified) [Fluvastatin sodium salt] | 0.165 ± 0.0024 | 0.247 ± 0.017 | 0.192 ± 0.0063 | 0.187 ± 0.015 | 0.0938 ± 0.0088 | 0.157 ± 0.0043 | 0.216 ± 0.066 | 0.32 ± 0.052 | 0.17 ± 0.0096 | 0.199 ± 0.02 | 0.394 ± 0.03 | 0.235 ± 0.0099 |
| CC(C)(C)NC(=O)[C@@H]1C[C@@H]2CCCC[C@@H]2CN1C[C@@H](O)[C@H](Cc1ccccc1)NC(=O)[C@H](CC(N)=O)NC(=O)c1ccc2ccccc2n1 [Saquinavir mesylate] | 0.072 ± 0.012 | 0.0535 ± 0.0019 | 0.0491 ± 0.0035 | 0.0468 ± 0.0011 | 0.051 ± 0.0027 | 0.0524 ± 0.0032 | 0.0544 ± 0.0037 | 0.0524 ± 0.001 | 0.05287 ± 0.00045 | 0.0578 ± 0.0085 | 0.273 ± 0.11 | 0.0539 ± 0.0034 |
| CC(C)(C)NC(=O)[C@H]1CC[C@H]2[C@@H]3CC[C@H]4NC(=O)C=C[C@]4(C)[C@H]3CC[C@]12C [Finasteride] | 0.121 ± 0.003 | 0.201 ± 0.015 | 0.201 ± 0.0065 | 0.133 ± 0.0022 | 0.0954 ± 0.00085 | 0.144 ± 0.0043 | 0.308 ± 0.064 | 0.268 ± 0.064 | 0.183 ± 0.0049 | 0.228 ± 0.006 | 0.366 ± 0.022 | 0.182 ± 0.03 |
